Reference: PubChem BioAssay (EPA / NIEHS)
“And” between values parts separate entries of the source, which are not always exact repeats. Identical values can stand only once. The source holds several records for some structures; these can differ, active in one and inactive in another. The source made the active and inactive calls. Rule for the calls: active = hit-call score of the fitted dose curve at least 0.9, where 1 is the maximum; inactive = score below 0.9.

Legend:
Conditions in all cases: primary human HUVEC with PBMC; actives raise or lower the signal
[1] = read-out: Interleukin-1 alpha (IL1a), IL1A (gene 3552); test: BSK_LPS_IL1a: BioMAP Diversity Plus: LPS Assay for Interleukin-1 alpha (IL1a) Biomarker Activity (AID 2283080)
Summary of the method: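 HUVEC/PBMC co-culture, LPS system; 24 h after dosing; IL-1a by ELISA; gain or loss of signal fitted bidirectionally vs DMSO baseline.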

[2] = read-out: Monocyte Chemoattractant Protein-1 (MCP1), CCL2 (gene 6347); test: BSK_LPS_MCP1: BioMAP Diversity Plus: LPS Assay for Monocyte Chemoattractant Protein-1 (MCP1) Biomarker Activity (AID 2283081);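 for AC50: secreted MCP-1 protein quantified by ELISA in culture supernatant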
Summary of the method: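 ELISA read-out of MCP-1 after 24 h chemical dosing of a human umbilical vein endothelial cell/peripheral blood mononuclear cell co-culture stimulated with LPS. Gain or loss of signal fitted relative to DMSO controls.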

[3] = BSK_LPS_PGE2: BioMAP Diversity Plus: LPS Assay for Prostaglandin E2 (PGE2) Biomarker Activity (AID 2283082);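 for AC50: secreted prostaglandin E2 measured by ELISA in LPS-stimulated co-culture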
Summary of the method: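 PGE2 release measured by ELISA in an LPS-activated co-culture of human umbilical vein endothelial cells and peripheral blood mononuclear cells, read at 24 h post-dosing. DMSO served as baseline for bidirectional curve fitting.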

[4] = read-out: Tissue Factor, F3 (gene 2152); test: BSK_LPS_TissueFactor: BioMAP Diversity Plus: LPS Assay for Tissue Factor Biomarker Activity (AID 2283084)
Summary of the method: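 HUVEC/PBMC co-culture, LPS-activated; CD142 ELISA read 24 h post-dose; bidirectional curve fit vs DMSO negative control.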

[5] = read-out: Tumor necrosis factor (Homo sapiens) (UniProt P01375); test: BSK_LPS_TNFa: BioMAP Diversity Plus: LPS Assay for Tumour Necrosis Factor alpha (TNFa) Biomarker Activity (AID 2283085);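 for AC50: TNFa protein level quantified by ELISA in the co-culture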
Summary of the method: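 TNFa was quantified by ELISA in LPS-activated co-cultures of human endothelial cells and PBMC, 24 h post-dosing. Both increases and decreases versus DMSO were fitted.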

[6] = read-out: Vascular cell adhesion molecule 1 (VCAM1), VCAM1 (gene 7412); test: BSK_LPS_VCAM1: BioMAP Diversity Plus: LPS Assay for Vascular cell adhesion molecule 1 (VCAM1) Biomarker Activity (AID 2283086)
Summary of the method: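 VCAM-1 quantified by ELISA in an LPS-activated co-culture of human endothelial cells and peripheral blood mononuclear cells, read 24 h post-treatment. Fitted in both directions versus DMSO; parallel SRB staining flags overt cytotoxicity.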

[7] = read-out: CD38, CD38 (gene 952); test: BSK_SAg_CD38: BioMAP Diversity Plus: SAg Assay for CD38 Biomarker Activity (AID 2283087)
Summary of the method: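 CD38 quantified by ELISA (fluorescence) in a superantigen-activated endothelial cell–PBMC co-culture at 24 h post-dose. Activity fitted in both directions relative to DMSO; parallel SRB and Alamar Blue cytotoxicity read-outs.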

[8] = read-out: CD40, CD40 (gene 958); test: BSK_SAg_CD40: BioMAP Diversity Plus: SAg Assay for CD40 Biomarker Activity (AID 2283088)
Summary of the method: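 HUVEC/PBMC co-culture, 24 h post-dose; CD40 by ELISA, fluorescence intensity; bidirectional fit vs DMSO negative control.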

[9] = read-out: CD69, CD69 (gene 969); test: BSK_SAg_CD69: BioMAP Diversity Plus: SAg Assay for CD69 Biomarker Activity (AID 2283089);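 for AC50: cell surface CD69 protein quantified by ELISA with fluorescence detection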
Summary of the method: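 HUVEC co-cultured with PBMC were dosed with chemical, and CD69 was measured by ELISA with fluorescence read-out 24 h later. Bidirectional curve fitting used DMSO as negative control and activity baseline.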

[10] = read-out: Macrophage colony-stimulating factor (MCSF), CSF1 (gene 1435); test: BSK_LPS_MCSF: BioMAP Diversity Plus: LPS Assay for Macrophage colony-stimulating factor (MCSF) Biomarker Activity (AID 2283083)
Summary of the method: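 HUVEC + PBMC co-culture (human primary), 24 h post-dose; M-CSF by ELISA; gain/loss of signal fitted bidirectionally vs DMSO baseline.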

Measured: AC50

Sequence of Tumor necrosis factor (Homo sapiens) (P01375 whole entry, looked up): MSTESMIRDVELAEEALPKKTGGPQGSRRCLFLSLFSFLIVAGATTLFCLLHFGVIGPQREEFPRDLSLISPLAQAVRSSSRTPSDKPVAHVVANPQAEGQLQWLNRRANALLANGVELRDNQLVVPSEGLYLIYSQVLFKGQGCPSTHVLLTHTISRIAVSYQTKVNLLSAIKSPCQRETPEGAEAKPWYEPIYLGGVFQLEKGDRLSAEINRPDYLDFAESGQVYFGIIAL

CCCN(CCC)c1c([N+](=O)[O-])cc(S(N)(=O)=O)cc1[N+](=O)[O-]
active: [1] 33.5 µM [middle of 4 runs] | [2] 37.8 µM and 35.1 µM and 33 µM | [3] 34.7 µM | [4] 34.3 µM and 38.1 µM and 32.8 µM | [5] 33.6 µM and 32.2 µM | [6] 34.6 µM [middle of 4 runs] | [7] 38.7 µM [middle of 4 runs] | [8] 35.8 µM [middle of 4 runs] | [9] 32.6 µM [middle of 4 runs]
inactive: [2] | [3] | [4] | [5]

COP(=S)(OC)Oc1nc(Cl)c(Cl)cc1Cl
active: [1] 27 µM | [2] 30.4 µM | [3] 26.7 µM | [5] 27.8 µM | [6] 26.4 µM
inactive: [7] | [8] | [9]

Cc1c(F)c(F)c(COC(=O)C2C(/C=C(\Cl)C(F)(F)F)C2(C)C)c(F)c1F (centres undefined)
active: [1] 0.3 µM | [6] 12 µM | [7] 9.52 µM | [8] 32.5 µM | [9] 5.53 µM
inactive: [2] | [3] | [5]

COc1nc(C)nc(NC(=O)NS(=O)(=O)c2ccccc2Cl)n1
not listed: [4] | [10]
inactive: all other assays above

CCOP(=S)(OCC)SCn1c(=O)oc2cc(Cl)ccc21
active: [2] 25.8 µM | [3] 13.5 µM | [5] 12 µM | [6] 13.9 µM | [7] 30.4 µM
inactive: [1] | [8] | [9]

COC(=O)N(OC)c1ccccc1COc1ccn(-c2ccc(Cl)cc2)n1
active: [2] 9.04 µM | [3] 0.215 µM | [5] 9.8 µM | [6] 13 µM | [7] 5.43 µM | [8] 15 µM | [9] 3.97 µM
inactive: [1]

N#CC(CCc1ccc(Cl)cc1)(Cn1cncn1)c1ccccc1 (centres undefined)
active: [3] 3.75 µM
not listed: [4] | [10]
inactive: all other assays above

C=CCC1=C(C)[C@@H](OC(=O)[C@@H]2[C@@H](C=C(C)C)C2(C)C)CC1=O
active: [1] 32.3 µM | [2] 32.1 µM | [3] 4.92 µM | [5] 36.5 µM | [6] 29.2 µM | [7] 33.1 µM | [8] 38.7 µM | [9] 36.5 µM

CCNc1nc(Cl)nc(NC(C)C)n1
active: [5] 6.09 µM
not listed: [4] | [10]
inactive: all other assays above

Oc1ccccc1-c1ccccc1
active: [3] 4.65 µM | [5] 14.8 µM
not listed: [4] | [10]
inactive: all other assays above

N#Cc1nn(-c2c(Cl)cc(C(F)(F)F)cc2Cl)c(N)c1S(=O)C(F)(F)F (centres undefined)
active: [1] 35.9 µM | [2] 32.4 µM | [5] 5.27 µM | [6] 31.2 µM | [7] 29.7 µM | [8] 28.1 µM | [9] 25.6 µM
inactive: [3]

OC(c1ccc(Cl)cc1)(c1cncnc1)c1ccccc1Cl (centres undefined)
inactive: [1] | [2] | [6]
active: [3] 4.99 µM | [5] 10.9 µM | [7] 20 µM | [8] 13.8 µM | [9] 14.2 µM

CCOC(=O)CC(SP(=S)(OC)OC)C(=O)OCC (centres undefined)
not listed: [4] | [10]
inactive: all other assays above

CCON=C(CC)C1=C(O)CC(c2c(C)cc(C)cc2C)CC1=O (centres undefined)
active: [3] 20 µM
not listed: [4] | [10]
inactive: all other assays above

CCOc1cc(Oc2ccc(C(F)(F)F)cc2Cl)ccc1[N+](=O)[O-]
active: [7] 8.23 µM
not listed: [4] | [10]
inactive: all other assays above

CC(C)Oc1cc(-n2nc(C(C)(C)C)oc2=O)c(Cl)cc1Cl
active: [1] 32.7 µM | [2] 30.2 µM | [5] 35.7 µM | [6] 31.7 µM | [7] 28.7 µM | [8] 29.3 µM | [9] 30.7 µM
inactive: [3]

CC(C)C1(C)N=C(c2nc3ccccc3cc2C(=O)O)NC1=O (centres undefined)
active: [8] 1.33 µM
not listed: [4] | [10]
inactive: all other assays above

CNC(=O)ON=CC(C)(C)SC
active: [3] 2.13 µM
not listed: [4] | [10]
inactive: all other assays above

CON(C)C(=O)Nc1ccc(Cl)c(Cl)c1
active: [3] 6.39 µM
not listed: [4] | [10]
inactive: all other assays above

CC(Oc1ccc(Cl)cc1Cl)C(=O)O (centres undefined)
not listed: [4] | [10]
inactive: all other assays above

COc1cnc(OC)n2nc(NS(=O)(=O)c3c(OCC(F)F)cccc3C(F)(F)F)nc12
not listed: [4] | [10]
inactive: all other assays above

CCCCC(CC)COC(=O)c1ccccc1C(=O)OCC(CC)CCCC (centres undefined)
active: [5] 12.3 µM | [7] 7.36 µM | [9] 5.92 µM
not listed: [4] | [10]
inactive: all other assays above

CC1COC(Cn2cncn2)(c2ccc(Oc3ccc(Cl)cc3)cc2Cl)O1 (centres undefined)
active: [1] 32 µM | [2] 31.7 µM | [3] 0.172 µM | [5] 31.5 µM | [6] 29.7 µM | [7] 19.4 µM | [8] 18.4 µM | [9] 18.8 µM

CCOC(=O)C(Cl)Cc1cc(-n2nc(C)n(C(F)F)c2=O)c(F)cc1Cl (centres undefined)
not listed: [4] | [10]
inactive: all other assays above

N#Cc1cc(Br)c(O)c(Br)c1
inactive: [2] | [3] | [5] | [6]
active: [1] 20 µM | [7] 31.2 µM | [8] 20 µM | [9] 26.4 µM

COc1nc(NC(C)C)nc(NC(C)C)n1
active: [5] 9.63 µM
not listed: [4] | [10]
inactive: all other assays above

CNC(=S)S
active: [2] 20 µM | [3] 8.25 µM | [10] 9.92 µM | [5] 7.49 µM | [6] 12.4 µM | [7] 13.7 µM
inactive: [8] | [9]

CCCC1COC(Cn2cncn2)(c2ccc(Cl)cc2Cl)O1 (centres undefined)
active: [3] 6.44 µM
not listed: [4] | [10]
inactive: all other assays above
